# In PubChem BioAssay (EPA / NIEHS):
# Values joined by “and” are separate entries in the source; they are usually repeats but may differ in a detail not shown here. Identical values can stand only once. Results filed as inconclusive are left out. Active and inactive are the calls of the source. Rule for the calls: active = hit-call score of the fitted dose curve at least 0.9, where 1 is the maximum; inconclusive = response in the unintended direction; inactive = score below 0.9.
# Biological target: mouse Cholecystokinin, CCK1 Receptor (CCKA), Cckar (gene 12425) (UniProt O08786)
# Assay: NVS_GPCR_mCCKAPeripheral: NovaScreen (NVS) G Protein-Coupled Receptor Assay for mouse Cholecystokinin, CCK1 Receptor (CCKA) (AID 2283285)
# Outline: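 Radioligand competitive displacement on mouse pancreatic membranes, 2 h incubation; filter-based scintillation counting, loss of signal versus DMSO. Single-concentration screen at 25 uM in duplicate, actives retested in concentration-response up to 50 uM.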
# Sequence of mouse Cholecystokinin, CCK1 Receptor (CCKA), Cckar (gene 12425) (O08786 whole entry, looked up): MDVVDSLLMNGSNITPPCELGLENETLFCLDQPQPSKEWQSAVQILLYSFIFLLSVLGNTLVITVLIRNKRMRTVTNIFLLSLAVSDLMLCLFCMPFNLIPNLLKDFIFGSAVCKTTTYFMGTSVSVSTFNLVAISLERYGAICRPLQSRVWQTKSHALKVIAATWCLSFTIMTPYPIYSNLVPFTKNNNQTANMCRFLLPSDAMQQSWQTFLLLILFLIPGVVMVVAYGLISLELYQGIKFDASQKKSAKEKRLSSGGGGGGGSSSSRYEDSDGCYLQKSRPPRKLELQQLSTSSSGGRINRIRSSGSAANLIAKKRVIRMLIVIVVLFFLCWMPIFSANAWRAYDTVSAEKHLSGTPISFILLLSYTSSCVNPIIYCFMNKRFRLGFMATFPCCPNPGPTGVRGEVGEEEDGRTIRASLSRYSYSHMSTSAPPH
SMILES,AC50,outcome
C=CCC1=C(C)[C@@H](OC(=O)[C@@H]2[C@@H](C=C(C)C)C2(C)C)CC1=O,19.9 µM (active),
CO/C=C(/C(=O)OC)c1ccccc1Oc1cc(Oc2ccccc2C#N)ncn1,,inactive
C=CCC1=C(C)C(OC(=O)C2C(C=C(C)C)C2(C)C)CC1=O (configuration not stated),25 µM (active) [middle of 4 runs],

# Tested on: rabbit Platelet Activating Factor Receptor (PAF), gene 100354046
# Assay: NVS_GPCR_rabPAF: NovaScreen (NVS) G Protein-Coupled Receptor Assay for rabbit Platelet Activating Factor Receptor (PAF) (AID 2283287)
# Outline: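 Rabbit platelet membrane preparation; radioligand displacement read by filter-based scintillation counting 1 h after dosing, loss of signal versus DMSO. Primary screen in duplicate at 25 uM, actives followed up in concentration series.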
SMILES,AC50,outcome
CCCC1COC(Cn2cncn2)(c2ccc(Cl)cc2Cl)O1 (configuration not stated),14.4 µM (active),
CCc1nn(C)c(C(=O)NCc2ccc(C(C)(C)C)cc2)c1Cl,,inactive
C=CCC1=C(C)[C@@H](OC(=O)[C@@H]2[C@@H](C=C(C)C)C2(C)C)CC1=O,25 µM (active),
CO/C=C(/C(=O)OC)c1ccccc1Oc1cc(Oc2ccccc2C#N)ncn1,13.9 µM (active) and 15.7 µM (active),
COC(=O)C(C)Oc1ccc(Oc2ccc(Cl)cc2Cl)cc1 (configuration not stated),,inactive
CCCCC(CC)COC(=O)c1ccccc1C(=O)OCC(CC)CCCC (configuration not stated),,inactive
CNC(=S)S,,inactive
CC(C)Oc1cc(-n2nc(C(C)(C)C)oc2=O)c(Cl)cc1Cl,9.82 µM (active),
Fc1ccc(Oc2ccnc3cc(Cl)cc(Cl)c23)cc1,,inactive

# Biological target: rat Adrenergic, Alpha 1, Non-selective Receptor (Adra1), Adra1a (gene 29412) (UniProt P43140)
# Assay: NVS_GPCR_rAdra1_NonSelective: NovaScreen (NVS) G Protein-Coupled Receptor Assay for rat Adrenergic, Alpha 1, Non-selective Receptor (Adra1) (AID 2283289)
# Outline: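 Rat forebrain membranes; radioligand displacement read by filter-based scintillation counting 1 h after dosing. Primary screen in duplicate at 25 uM; hits (e.g. ≥30% inhibition) rerun as concentration–response to 50 uM max. Fitted versus DMSO.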
# Sequence of rat Adrenergic, Alpha 1, Non-selective Receptor (Adra1), Adra1a (gene 29412) (P43140 whole entry, looked up): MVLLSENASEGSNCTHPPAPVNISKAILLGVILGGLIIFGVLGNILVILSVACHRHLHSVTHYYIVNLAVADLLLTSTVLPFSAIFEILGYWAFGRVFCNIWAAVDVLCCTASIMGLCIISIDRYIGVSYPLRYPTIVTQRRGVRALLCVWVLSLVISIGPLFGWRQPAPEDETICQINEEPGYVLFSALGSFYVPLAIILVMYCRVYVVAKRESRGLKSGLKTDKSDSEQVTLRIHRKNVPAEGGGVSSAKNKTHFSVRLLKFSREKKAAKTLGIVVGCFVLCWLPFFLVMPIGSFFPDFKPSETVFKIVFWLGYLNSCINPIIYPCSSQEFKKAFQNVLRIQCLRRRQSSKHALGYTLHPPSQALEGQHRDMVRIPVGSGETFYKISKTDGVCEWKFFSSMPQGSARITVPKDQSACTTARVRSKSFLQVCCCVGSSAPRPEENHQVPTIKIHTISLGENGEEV
row,SMILES,outcome
1,COc1ccc(C(c2ccc(OC)cc2)C(Cl)(Cl)Cl)cc1,inactive
2,CCCCOC(=O)c1ccccc1C(=O)OCCCC,inactive
3,Cc1c(F)c(F)c(COC(=O)C2C(/C=C(\Cl)C(F)(F)F)C2(C)C)c(F)c1F (configuration not stated),inactive

# Biological target: guinea pig Bradykinin Receptor B2 (BK2), BDKRB2 (gene 100135486) (UniProt O70526)
# Assay: NVS_GPCR_gBK2: NovaScreen (NVS) G Protein-Coupled Receptor Assay for guinea pig Bradykinin Receptor B2 (BK2) (AID 2283292)
# Outline: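 Radioligand displacement on guinea pig ileum membranes for 1 h, read by filter-based scintillation counting; loss of signal relative to DMSO. Compounds were screened in duplicate at 25 uM, and those passing the threshold were retested in concentration-response up to 50 uM.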
# Sequence of guinea pig Bradykinin Receptor B2 (BK2), BDKRB2 (gene 100135486) (O70526 whole entry, looked up): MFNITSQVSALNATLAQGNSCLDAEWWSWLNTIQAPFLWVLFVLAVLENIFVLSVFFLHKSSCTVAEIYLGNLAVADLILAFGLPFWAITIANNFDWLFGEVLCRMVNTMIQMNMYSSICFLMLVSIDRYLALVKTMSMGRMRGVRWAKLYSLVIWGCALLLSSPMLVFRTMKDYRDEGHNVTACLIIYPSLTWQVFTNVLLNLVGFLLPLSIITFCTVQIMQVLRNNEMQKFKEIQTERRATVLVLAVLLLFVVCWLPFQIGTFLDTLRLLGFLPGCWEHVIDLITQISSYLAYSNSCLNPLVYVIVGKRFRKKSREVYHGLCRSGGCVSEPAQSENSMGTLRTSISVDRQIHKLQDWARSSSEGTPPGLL
row,SMILES,outcome
1,O=C(O)c1nc(Cl)ccc1Cl,inactive
2,CO/C=C(/C(=O)OC)c1ccccc1Oc1cc(Oc2ccccc2C#N)ncn1,inactive
3,CCCN(CCC)c1c([N+](=O)[O-])cc(S(N)(=O)=O)cc1[N+](=O)[O-],inactive

# Biological target: guinea pig Serotonin, 5-Hydroxytryptamine Receptor 4 (5HT4), HTR4 (gene 100135548) (UniProt O70528)
# Assay: NVS_GPCR_g5HT4: NovaScreen (NVS) G Protein-Coupled Receptor Assay for guinea pig Serotonin, 5-Hydroxytryptamine Receptor 4 (5HT4) (AID 2283294)
# Outline: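 Guinea pig striatal membranes; radioligand competitive displacement, filtration and scintillation counting after 1 h. Primary screen in duplicate at 25 uM; actives then tested in concentration series; loss of binding signal fitted relative to DMSO.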
# Sequence of guinea pig Serotonin, 5-Hydroxytryptamine Receptor 4 (5HT4), HTR4 (gene 100135548) (O70528 whole entry, looked up): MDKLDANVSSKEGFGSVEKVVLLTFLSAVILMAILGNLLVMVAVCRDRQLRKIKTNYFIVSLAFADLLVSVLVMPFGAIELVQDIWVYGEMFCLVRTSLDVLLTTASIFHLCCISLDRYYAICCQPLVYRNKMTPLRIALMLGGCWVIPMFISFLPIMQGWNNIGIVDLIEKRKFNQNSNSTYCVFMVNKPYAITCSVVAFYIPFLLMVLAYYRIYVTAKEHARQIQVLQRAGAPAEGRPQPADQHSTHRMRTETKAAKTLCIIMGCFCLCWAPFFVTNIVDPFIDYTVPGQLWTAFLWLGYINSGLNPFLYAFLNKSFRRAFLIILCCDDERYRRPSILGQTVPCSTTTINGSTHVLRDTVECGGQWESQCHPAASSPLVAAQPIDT
SMILES,AC50,outcome
CCCCNC(=O)OCC#CI,13.7 µM (active) and 25 µM (active),
CON(C)C(=O)Nc1ccc(Cl)c(Cl)c1,12.4 µM (active),
CO/C=C(/C(=O)OC)c1ccccc1Oc1cc(Oc2ccccc2C#N)ncn1,,inactive
CC1COC(Cn2cncn2)(c2ccc(Oc3ccc(Cl)cc3)cc2Cl)O1 (configuration not stated),,inactive
O=C(Nc1ccccc1)Nc1ccnc(Cl)c1,9.9 µM (active),
Oc1ccccc1-c1ccccc1,,inactive

# Biological target: rat Serotonin, 5-Hydroxytryptamine Receptor (5HT), Non-Selective Binding, Htr1a (gene 24473) (UniProt P19327)
# Assay: NVS_GPCR_r5HT_NonSelective: NovaScreen (NVS) G Protein-Coupled Receptor Assay for rat Serotonin, 5-Hydroxytryptamine Receptor (5HT), Non-Selective Binding (AID 2283295)
# Outline: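 Radioligand displacement on rat cortical membranes, 1 h incubation, filter-based scintillation counting. Primary duplicates at 25 uM, actives retested in concentration series; loss of signal fitted against DMSO as baseline.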
# Sequence of rat Serotonin, 5-Hydroxytryptamine Receptor (5HT), Non-Selective Binding, Htr1a (gene 24473) (P19327 whole entry, looked up): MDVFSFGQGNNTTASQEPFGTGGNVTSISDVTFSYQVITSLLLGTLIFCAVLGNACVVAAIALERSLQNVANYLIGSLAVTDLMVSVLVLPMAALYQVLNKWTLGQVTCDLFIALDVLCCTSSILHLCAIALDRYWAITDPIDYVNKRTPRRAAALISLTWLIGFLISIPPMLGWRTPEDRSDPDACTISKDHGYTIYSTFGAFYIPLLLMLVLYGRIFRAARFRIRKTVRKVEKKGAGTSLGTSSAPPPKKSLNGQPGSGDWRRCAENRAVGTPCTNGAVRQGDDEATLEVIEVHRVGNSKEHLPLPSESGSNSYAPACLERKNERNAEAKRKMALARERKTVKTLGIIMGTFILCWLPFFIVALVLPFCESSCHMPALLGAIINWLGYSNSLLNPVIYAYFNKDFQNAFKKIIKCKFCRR
SMILES,outcome,AC50
COc1nc(NC(C)C)nc(NC(C)C)n1,inactive,
C=CCC1=C(C)[C@@H](OC(=O)[C@@H]2[C@@H](C=C(C)C)C2(C)C)CC1=O,inactive,
CS/C(C)=N/OC(=O)N(C)SN(C)C(=O)O/N=C(\C)SC,inactive,
O=C(Nc1ccccc1)Nc1ccnc(Cl)c1,,17 µM (active)

# Biological target: rat Corticotropin Releasing Factor Receptor (CRF), Crhr1 (gene 58959) (UniProt P35353)
# Assay: NVS_GPCR_rCRF: NovaScreen (NVS) G Protein-Coupled Receptor Assay for rat Corticotropin Releasing Factor Receptor (CRF) (AID 2283300)
# Outline: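 Rat cortical membranes used as receptor source in a radioligand competitive displacement binding assay; scintillation read 2 h after dosing. Primary screen run in duplicate at 25 uM; loss of signal versus DMSO baseline indicates binding.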
# Sequence of rat Corticotropin Releasing Factor Receptor (CRF), Crhr1 (gene 58959) (P35353 whole entry, looked up): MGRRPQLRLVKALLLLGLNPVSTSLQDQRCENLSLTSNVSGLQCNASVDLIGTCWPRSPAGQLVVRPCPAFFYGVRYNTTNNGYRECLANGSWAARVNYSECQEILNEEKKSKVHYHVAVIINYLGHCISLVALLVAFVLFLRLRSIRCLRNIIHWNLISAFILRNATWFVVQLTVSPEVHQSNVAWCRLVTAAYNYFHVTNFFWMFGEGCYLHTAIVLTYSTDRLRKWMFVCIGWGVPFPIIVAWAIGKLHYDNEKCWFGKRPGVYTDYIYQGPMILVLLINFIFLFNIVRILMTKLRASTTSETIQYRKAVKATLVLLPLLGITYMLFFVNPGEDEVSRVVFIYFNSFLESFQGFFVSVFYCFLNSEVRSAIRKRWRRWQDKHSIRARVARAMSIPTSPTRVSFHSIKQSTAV
row,SMILES,outcome
1,N#Cc1nn(-c2c(Cl)cc(C(F)(F)F)cc2Cl)c(N)c1S(=O)C(F)(F)F (configuration not stated),inactive
2,CNC(=S)S,inactive
3,CCNc1nc(Cl)nc(NC(C)C)n1,inactive

# Biological target: rat Histamine Receptor (H3), Hrh3 (gene 85268) (UniProt Q9QYN8)
# Assay: NVS_GPCR_rH3: NovaScreen (NVS) G Protein-Coupled Receptor Assay for rat Histamine Receptor (H3) (AID 2283303)
# Outline: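 Rat forebrain membranes incubated 1 h with compound; radioligand displacement measured by filter-based scintillation counting. Single-concentration duplicates at 25 µM, then concentration-response up to 50 µM, relative to DMSO.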
SMILES,AC50,outcome
CCCCNC(=O)OCC#CI,4.99 µM (active) and 6.92 µM (active),
Cc1ccc(-c2c(Cl)nc(C#N)n2S(=O)(=O)N(C)C)cc1,5.9 µM (active),
CS/C(C)=N/OC(=O)N(C)SN(C)C(=O)O/N=C(\C)SC,2 µM (active),
N#CC(CCc1ccc(Cl)cc1)(Cn1cncn1)c1ccccc1 (configuration not stated),,inactive

# Biological target: Metabotropic glutamate receptor 1 (Rattus norvegicus) (UniProt P23385)
# Assay: NVS_GPCR_rmMGluR1: NovaScreen (NVS) G Protein-Coupled Receptor Assay for rat Glutamate Metabotropic Receptor 1 (MGluR1) (AID 2283305)
# Outline: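 Rat cerebellum membrane preparation, radioligand displacement binding read by filter-based scintillation counting 1 hour after dosing. Initial duplicate single-point screen at 25 uM, then concentration-response up to 50 uM; loss of signal versus DMSO baseline scored.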
# Sequence of Metabotropic glutamate receptor 1 (Rattus norvegicus) (P23385 whole entry, looked up): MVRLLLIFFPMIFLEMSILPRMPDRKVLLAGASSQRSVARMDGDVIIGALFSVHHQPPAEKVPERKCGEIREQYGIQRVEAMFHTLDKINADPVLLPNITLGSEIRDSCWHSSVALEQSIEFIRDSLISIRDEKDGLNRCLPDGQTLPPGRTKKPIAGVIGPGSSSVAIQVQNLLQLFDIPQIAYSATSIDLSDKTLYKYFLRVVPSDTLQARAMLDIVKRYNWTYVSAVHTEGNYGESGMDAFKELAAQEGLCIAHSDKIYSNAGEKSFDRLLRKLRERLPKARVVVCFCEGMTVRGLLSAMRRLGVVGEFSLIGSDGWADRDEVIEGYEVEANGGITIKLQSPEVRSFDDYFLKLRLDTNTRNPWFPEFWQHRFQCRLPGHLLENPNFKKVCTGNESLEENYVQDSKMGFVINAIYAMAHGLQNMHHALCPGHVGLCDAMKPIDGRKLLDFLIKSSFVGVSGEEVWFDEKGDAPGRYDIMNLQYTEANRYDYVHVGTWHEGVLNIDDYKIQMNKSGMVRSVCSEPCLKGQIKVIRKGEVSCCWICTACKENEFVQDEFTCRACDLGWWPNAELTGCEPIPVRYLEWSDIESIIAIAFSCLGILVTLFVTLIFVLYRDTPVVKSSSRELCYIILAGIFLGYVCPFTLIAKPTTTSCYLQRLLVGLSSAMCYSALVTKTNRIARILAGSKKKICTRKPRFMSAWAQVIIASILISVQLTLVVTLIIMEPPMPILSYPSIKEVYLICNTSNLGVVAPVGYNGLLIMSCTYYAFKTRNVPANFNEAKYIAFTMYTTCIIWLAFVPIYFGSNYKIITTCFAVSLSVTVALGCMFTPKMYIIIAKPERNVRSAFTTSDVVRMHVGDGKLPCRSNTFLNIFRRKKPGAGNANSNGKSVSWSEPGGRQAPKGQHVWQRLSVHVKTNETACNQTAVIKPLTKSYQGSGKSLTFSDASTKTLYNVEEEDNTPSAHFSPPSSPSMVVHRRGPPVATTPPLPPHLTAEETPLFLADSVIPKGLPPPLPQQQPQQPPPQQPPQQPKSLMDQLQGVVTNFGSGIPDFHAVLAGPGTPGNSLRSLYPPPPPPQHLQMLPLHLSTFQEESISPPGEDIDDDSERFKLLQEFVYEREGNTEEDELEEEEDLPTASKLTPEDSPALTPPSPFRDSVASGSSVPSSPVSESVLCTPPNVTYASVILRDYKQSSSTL
SMILES,AC50,outcome
CCCCNC(=O)OCC#CI,19.2 µM (active) and 1.24 µM (active),
Cc1c(F)c(F)c(COC(=O)C2C(/C=C(\Cl)C(F)(F)F)C2(C)C)c(F)c1F (configuration not stated),,inactive
COc1cnc(OC)n2nc(NS(=O)(=O)c3c(OCC(F)F)cccc3C(F)(F)F)nc12,,inactive

# Biological target: Adra2b (gene 24174) (UniProt P19328)
# Assay: NVS_GPCR_rmAdra2B: NovaScreen (NVS) G Protein-Coupled Receptor Assay for hybird cells Adrenergic, Alpha 2B Receptor (Adra2B) (AID 2283306)
# Outline: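 Radioligand filter-binding assay on membrane proteins from neuroglioma/blastoma hybrid cells (rodent), 1 h after dosing; scintillation counting, loss of signal vs DMSO. Primary screen in duplicate at 25 uM, actives then run in concentration series.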
# Sequence of Adra2b (gene 24174) (P19328 whole entry, looked up): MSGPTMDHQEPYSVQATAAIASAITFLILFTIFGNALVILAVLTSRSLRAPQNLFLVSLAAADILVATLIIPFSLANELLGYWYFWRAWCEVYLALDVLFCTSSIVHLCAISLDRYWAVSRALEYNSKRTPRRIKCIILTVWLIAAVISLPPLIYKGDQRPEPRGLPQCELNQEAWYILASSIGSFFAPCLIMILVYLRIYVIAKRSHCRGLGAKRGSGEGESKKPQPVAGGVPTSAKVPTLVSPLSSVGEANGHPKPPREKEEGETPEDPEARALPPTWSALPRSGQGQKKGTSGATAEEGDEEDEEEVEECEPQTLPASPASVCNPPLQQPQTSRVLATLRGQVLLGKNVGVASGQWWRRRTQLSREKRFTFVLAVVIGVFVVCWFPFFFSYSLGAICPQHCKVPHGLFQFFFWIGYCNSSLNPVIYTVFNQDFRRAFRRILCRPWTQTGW
row,SMILES,AC50
1,Cc1ccc(-c2c(Cl)nc(C#N)n2S(=O)(=O)N(C)C)cc1,4.08 µM (active)
2,CC1COC(Cn2cncn2)(c2ccc(Oc3ccc(Cl)cc3)cc2Cl)O1 (configuration not stated),4.59 µM (active)
3,O=C(Nc1ccccc1)Nc1ccnc(Cl)c1,8.91 µM (active)
4,CCON=C(CC)C1=C(O)CC(c2c(C)cc(C)cc2C)CC1=O (configuration not stated),2.7 µM (active)

# Biological target: rat Neurotensin Receptor (NTS), Ntsr1 (gene 366274) (UniProt P20789)
# Assay: NVS_GPCR_rNTS: NovaScreen (NVS) G Protein-Coupled Receptor Assay for rat Neurotensin Receptor (NTS) (AID 2283308)
# Outline: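 Rat forebrain membranes; radioligand binding with competitive displacement, read by filter-based scintillation counting 1 h after dosing. Primary screen in duplicate at 25 uM; actives (e.g., 30% inhibition) rerun in concentration-response up to 50 uM, loss-of-signal versus DMSO.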
# Sequence of rat Neurotensin Receptor (NTS), Ntsr1 (gene 366274) (P20789 whole entry, looked up): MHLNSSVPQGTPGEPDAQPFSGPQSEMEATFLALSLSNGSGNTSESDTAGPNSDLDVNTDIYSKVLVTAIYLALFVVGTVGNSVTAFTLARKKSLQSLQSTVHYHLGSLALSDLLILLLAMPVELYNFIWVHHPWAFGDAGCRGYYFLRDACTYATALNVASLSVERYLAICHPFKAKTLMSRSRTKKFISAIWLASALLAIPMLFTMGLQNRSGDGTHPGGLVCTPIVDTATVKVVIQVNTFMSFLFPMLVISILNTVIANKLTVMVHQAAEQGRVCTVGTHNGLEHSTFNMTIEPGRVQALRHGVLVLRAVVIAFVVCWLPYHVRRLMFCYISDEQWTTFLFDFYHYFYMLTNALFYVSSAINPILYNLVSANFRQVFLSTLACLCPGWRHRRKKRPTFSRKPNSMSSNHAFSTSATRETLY
row,SMILES,outcome
1,COC(=O)C(C)Oc1ccc(Oc2ccc(Cl)cc2Cl)cc1 (configuration not stated),inactive
2,CNC(=S)S,inactive
3,Cc1c(F)c(F)c(COC(=O)C2C(/C=C(\Cl)C(F)(F)F)C2(C)C)c(F)c1F (configuration not stated),inactive
4,CCNc1nc(Cl)nc(NC(C)C)n1,inactive
5,COc1nc(C)nc(NC(=O)NS(=O)(=O)c2ccccc2Cl)n1,inactive
